# Targets with a hit are over-represented here; the source holds about 8,800 in all. About 0.5% of all pairs of compound and target were hits. A number with no mark means an inactive call.
# What was measured:
# Assay in all cases: log2 fold change, soluble protein after heating vs DMSO (PISA); higher = thermal stabilisation; K562 lysate, 10 uM; active = over 0.2 and 3.5 SD of the protein, either way, in both replicates (recomputed)
# alvocidib = compound: CN1CC[C@H](c2c(O)cc(O)c3c(=O)cc(-c4ccccc4Cl)oc23)[C@H](O)C1 [alvocidib]
# How it was run: (§1)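 Soluble protein was defined as the supernatant remaining after 21,000xg for 90 min, following pooling of heated aliquots and adjustment to 0.5% NP-40 at 4°C. Before that, crude K562 extract at 1 mg/mL protein in PBS pH 7.4 with 1 mM MgCl2 was treated with 10 μM compound for 30 min and heated for 3 min across 48°C-58°C. Quantification used TMTpro 16plex LC-MS/MS with channel sums equalised, and values are log-two fold changes in thermal stability relative to solvent controls from duplicates.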
# Tubastatin A = compound: CN1CCc2c(c3ccccc3n2Cc2ccc(C(=O)NO)cc2)C1 [Tubastatin A]
# How it was run: as §1
# [1] = compound: CNC(=O)C1=CC=CC=C1NC2=NC(=NC=C2Cl)NC3=C(C=C(C=C3)N4CCOCC4)OC
# How it was run: as §1
# defactinib = compound: CNC(=O)c1ccc(Nc2ncc(C(F)(F)F)c(NCc3nccnc3N(C)S(C)(=O)=O)n2)cc1 [defactinib]
# How it was run: as §1
# [2] = compound: CNc1nc(-c2ccc3c(N)n[nH]c3c2)cc(N2C[C@@H](C(=O)NC3CCCCC3)CC[C@H]2C)n1
# How it was run: as §1
# encorafenib = compound: COC(=O)N[C@@H](C)CNc1nccc(-c2cn(C(C)C)nc2-c2cc(Cl)cc(NS(C)(=O)=O)c2F)n1 [encorafenib]
# How it was run: as §1
# [3] = compound: COC(=O)[C@H](CCSC)NC(=O)C1=C(C=C(C=C1)NC[C@H](CS)N)C2=CC=CC=C2
# How it was run: as §1
# alisertib = compound: COc1cc(Nc2ncc3c(n2)-c2ccc(Cl)cc2C(c2c(F)cccc2OC)=NC3)ccc1C(=O)O [alisertib]
# How it was run: as §1
# [4] = compound: COc1cc2nc(-c3cc(F)ccc3O)nc(N[C@@H]3CNC[C@H]3C(C)(C)O)c2cc1OC
# How it was run: as §1
# gefitinib = compound: COc1cc2ncnc(Nc3ccc(F)c(Cl)c3)c2cc1OCCCN1CCOCC1 [gefitinib]
# How it was run: as §1
# Sequence of UniProt Q96SZ6 (Q96SZ6 whole entry, looked up): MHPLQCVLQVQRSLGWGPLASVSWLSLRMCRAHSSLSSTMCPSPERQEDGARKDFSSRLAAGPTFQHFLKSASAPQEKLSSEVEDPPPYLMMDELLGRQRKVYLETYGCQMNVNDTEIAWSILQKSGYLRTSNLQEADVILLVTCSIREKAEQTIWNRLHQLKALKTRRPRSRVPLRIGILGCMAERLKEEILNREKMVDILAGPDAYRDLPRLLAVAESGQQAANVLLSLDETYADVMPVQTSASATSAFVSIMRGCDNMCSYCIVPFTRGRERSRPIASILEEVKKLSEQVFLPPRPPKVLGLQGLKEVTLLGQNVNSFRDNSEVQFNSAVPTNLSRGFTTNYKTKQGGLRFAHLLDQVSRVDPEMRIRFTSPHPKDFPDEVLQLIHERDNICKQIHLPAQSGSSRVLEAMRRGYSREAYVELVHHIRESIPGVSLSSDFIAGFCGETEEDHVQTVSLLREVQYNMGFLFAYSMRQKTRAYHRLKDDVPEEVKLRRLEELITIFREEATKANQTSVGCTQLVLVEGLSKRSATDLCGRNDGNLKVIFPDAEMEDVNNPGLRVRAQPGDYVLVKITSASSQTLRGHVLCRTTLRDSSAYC
# Sequence of UniProt O15155 (O15155 whole entry, looked up): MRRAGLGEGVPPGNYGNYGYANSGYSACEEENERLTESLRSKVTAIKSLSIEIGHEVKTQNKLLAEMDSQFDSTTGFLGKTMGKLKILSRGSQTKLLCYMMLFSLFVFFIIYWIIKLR
# Sequence of UniProt P27708 (P27708 whole entry, looked up): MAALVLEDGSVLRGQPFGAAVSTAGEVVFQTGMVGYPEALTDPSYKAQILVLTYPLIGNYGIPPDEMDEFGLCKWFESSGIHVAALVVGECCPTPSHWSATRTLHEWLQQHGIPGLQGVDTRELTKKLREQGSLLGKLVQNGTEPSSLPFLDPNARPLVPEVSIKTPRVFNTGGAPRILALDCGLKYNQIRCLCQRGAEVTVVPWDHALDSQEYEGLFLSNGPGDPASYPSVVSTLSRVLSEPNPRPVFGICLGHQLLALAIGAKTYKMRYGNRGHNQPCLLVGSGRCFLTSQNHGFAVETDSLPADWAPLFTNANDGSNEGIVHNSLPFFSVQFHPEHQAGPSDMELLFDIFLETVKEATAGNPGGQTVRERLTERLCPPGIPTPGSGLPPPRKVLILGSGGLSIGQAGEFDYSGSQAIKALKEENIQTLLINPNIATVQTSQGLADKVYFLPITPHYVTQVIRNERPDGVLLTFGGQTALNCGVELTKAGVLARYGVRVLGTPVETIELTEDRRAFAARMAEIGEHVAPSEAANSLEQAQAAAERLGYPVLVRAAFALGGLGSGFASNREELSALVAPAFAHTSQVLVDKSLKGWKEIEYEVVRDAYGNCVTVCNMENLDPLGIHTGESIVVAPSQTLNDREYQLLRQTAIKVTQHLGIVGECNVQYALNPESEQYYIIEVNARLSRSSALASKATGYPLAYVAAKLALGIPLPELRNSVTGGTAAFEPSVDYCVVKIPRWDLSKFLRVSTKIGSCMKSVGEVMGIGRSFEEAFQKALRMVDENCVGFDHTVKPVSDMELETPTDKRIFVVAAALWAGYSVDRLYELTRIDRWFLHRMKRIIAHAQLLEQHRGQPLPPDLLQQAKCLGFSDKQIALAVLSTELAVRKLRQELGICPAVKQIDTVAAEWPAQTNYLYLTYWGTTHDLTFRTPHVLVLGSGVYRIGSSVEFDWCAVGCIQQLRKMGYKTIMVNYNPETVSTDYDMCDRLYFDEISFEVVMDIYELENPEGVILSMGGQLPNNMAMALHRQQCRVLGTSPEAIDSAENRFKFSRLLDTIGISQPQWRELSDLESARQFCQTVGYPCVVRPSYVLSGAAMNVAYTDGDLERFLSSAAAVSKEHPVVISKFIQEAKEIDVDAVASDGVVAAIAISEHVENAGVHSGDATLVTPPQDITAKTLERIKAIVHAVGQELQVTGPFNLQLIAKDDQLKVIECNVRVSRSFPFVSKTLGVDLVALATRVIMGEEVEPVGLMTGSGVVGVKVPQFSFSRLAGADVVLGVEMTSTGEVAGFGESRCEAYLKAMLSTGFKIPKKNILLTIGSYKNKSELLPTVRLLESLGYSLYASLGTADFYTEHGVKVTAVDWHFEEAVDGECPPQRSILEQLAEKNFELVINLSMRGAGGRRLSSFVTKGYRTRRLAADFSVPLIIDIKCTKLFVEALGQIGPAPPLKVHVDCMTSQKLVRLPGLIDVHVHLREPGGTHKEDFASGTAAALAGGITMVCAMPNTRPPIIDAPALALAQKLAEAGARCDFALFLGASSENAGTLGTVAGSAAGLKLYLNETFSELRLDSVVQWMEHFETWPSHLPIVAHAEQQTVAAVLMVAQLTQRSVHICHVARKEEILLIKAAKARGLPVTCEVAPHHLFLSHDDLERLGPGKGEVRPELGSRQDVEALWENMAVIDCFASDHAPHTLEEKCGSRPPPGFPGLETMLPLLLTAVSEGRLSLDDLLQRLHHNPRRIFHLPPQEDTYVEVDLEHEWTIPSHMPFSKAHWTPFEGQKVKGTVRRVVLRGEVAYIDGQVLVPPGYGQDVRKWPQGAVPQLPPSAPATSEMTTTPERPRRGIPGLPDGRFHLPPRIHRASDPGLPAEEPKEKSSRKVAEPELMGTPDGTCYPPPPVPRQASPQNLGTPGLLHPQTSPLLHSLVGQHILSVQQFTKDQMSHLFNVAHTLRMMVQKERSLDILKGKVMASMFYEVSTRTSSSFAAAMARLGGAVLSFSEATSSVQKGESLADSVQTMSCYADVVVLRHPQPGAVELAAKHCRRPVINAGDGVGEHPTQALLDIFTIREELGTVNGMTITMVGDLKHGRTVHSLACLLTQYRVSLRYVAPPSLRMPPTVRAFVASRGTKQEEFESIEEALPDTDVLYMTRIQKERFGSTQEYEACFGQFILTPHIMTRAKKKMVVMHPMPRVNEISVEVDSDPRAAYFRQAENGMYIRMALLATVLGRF
# Sequence of UniProt O95352 (O95352 whole entry, looked up): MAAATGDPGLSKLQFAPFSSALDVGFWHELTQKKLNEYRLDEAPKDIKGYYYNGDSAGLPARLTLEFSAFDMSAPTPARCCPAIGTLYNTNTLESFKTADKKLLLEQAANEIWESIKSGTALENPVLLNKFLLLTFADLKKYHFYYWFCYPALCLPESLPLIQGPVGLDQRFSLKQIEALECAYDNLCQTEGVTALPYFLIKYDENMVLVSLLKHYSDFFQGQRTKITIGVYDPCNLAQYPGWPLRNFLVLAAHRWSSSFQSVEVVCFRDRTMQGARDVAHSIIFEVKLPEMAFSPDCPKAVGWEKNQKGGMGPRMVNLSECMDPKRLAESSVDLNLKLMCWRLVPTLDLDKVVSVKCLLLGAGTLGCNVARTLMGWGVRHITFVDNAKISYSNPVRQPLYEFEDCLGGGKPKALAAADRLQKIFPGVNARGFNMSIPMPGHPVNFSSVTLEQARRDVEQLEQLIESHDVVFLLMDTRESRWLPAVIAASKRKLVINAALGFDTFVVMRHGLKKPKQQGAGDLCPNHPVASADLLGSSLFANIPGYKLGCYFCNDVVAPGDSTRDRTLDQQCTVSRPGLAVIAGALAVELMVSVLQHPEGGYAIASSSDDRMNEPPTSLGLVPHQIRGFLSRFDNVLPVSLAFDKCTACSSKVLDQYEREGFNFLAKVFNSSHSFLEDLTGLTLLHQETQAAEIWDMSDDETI
# Sequence of UniProt P15313 (P15313 whole entry, looked up): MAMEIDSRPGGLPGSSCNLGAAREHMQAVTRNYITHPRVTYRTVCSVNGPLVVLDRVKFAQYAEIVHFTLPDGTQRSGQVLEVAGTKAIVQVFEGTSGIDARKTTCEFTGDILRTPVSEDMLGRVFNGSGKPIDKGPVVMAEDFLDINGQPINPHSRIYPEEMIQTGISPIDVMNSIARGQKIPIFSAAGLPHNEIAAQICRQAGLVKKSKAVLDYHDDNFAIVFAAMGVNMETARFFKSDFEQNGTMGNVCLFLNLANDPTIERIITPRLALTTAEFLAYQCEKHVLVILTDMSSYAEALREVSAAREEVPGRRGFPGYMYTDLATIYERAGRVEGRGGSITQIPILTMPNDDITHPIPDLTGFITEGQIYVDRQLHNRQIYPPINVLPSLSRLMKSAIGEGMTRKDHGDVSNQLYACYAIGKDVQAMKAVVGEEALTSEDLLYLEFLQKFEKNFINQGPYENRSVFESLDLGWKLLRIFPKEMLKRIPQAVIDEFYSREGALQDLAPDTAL
# Sequence of UniProt Q9Y4P1 (Q9Y4P1 whole entry, looked up): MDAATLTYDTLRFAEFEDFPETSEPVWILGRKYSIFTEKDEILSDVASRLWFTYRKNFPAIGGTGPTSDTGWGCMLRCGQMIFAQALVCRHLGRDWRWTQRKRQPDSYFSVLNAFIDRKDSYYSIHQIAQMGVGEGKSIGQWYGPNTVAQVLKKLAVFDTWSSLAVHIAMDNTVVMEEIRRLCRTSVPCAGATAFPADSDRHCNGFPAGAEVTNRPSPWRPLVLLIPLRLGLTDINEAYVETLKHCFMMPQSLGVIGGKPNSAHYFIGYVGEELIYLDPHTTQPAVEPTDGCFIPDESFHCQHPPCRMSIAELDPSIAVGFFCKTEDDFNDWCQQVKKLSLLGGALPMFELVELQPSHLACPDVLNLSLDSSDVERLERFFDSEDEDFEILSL
# Sequence of UniProt Q9H3K6 (Q9H3K6 whole entry, looked up): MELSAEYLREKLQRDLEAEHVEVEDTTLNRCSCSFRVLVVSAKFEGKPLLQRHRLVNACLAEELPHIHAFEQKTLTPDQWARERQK
# Sequence of UniProt P42574 (P42574 whole entry, looked up): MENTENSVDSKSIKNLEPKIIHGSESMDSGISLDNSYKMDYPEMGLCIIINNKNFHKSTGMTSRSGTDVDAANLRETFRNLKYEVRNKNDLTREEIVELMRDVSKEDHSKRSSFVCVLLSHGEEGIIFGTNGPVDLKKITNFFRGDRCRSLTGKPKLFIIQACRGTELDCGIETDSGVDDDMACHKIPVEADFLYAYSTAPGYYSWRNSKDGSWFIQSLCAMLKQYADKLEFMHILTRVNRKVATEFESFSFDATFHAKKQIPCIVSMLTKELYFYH
Target,log2 fold change (alvocidib),log2 fold change (Tubastatin A),log2 fold change [1],log2 fold change (defactinib),log2 fold change [2],log2 fold change (encorafenib),log2 fold change [3],log2 fold change (alisertib),log2 fold change [4],log2 fold change (gefitinib)
CASP9 (UniProt P55211),-0.01,-0.043,-0.021,0.039,-0.014,0.023,-0.077,0.014,0.017,0.052
ATG7 (UniProt O95352),0.01,-0.075,0.001,0.012,-0.04,0.021,-0.031,0.006,-0.008,0.019
CES2 isoform 4 (UniProt O00748),0.021,-0.065,0.09,-0.111,0.219,0.075,0.01,-0.084,-0.002,-0.061
BET1 (UniProt O15155),0.07,-0.038,0.033,0.058,0.027,-0.062,-0.214 (active),-0.023,-0.022,-0.045
CDKN2AIP (UniProt Q9NXV6),-0.008,-0.066,-0.016,-0.011,0.054,0.023,0.236 (active),0.021,-0.003,-0.073
AURKAIP1 (UniProt Q9NWT8),0.026,0.219,-0.02,0.083,0.072,0.077,-0.057,0.067,0.098,-0.032
ATG4B (UniProt Q9Y4P1),0.052,-0.129,0.025,0,-0.025,0,-0.018,0.053,0.02,-0.071
CAD (UniProt P27708),0,-0.063,0.01,-0.022,-0.008,0.001,0.067,-0.007,-0.015,-0.032
CHD5 (UniProt Q8TDI0),-0.005,-0.022,0,-0.042,0.037,0.024,0.033,-0.016,-0.009,-0.001
CBFA2T3 (UniProt O75081),-0.039,-0.131,0.028,0.004,0.051,0.056,0.037,0.031,-0.042,0.018
BCR (UniProt P11274),-0.007,-0.181,0.002,-0.008,-0.005,0.036,0.085,-0.008,-0.021,-0.024
ATP13A1 (UniProt Q9HD20),0.051,0.036,-0.012,0.028,-0.002,-0.008,-0.067,0.055,0.03,0.011
CDK5RAP3 isoform 4 (UniProt Q96JB5),-0.118,0.038,-0.007,-0.021,0.021,0.007,0.094,0.006,0.026,-0.024
BORCS5 (UniProt Q969J3),-0.012,0.043,-0.001,0.067,0.032,0.074,-0.09,-0.014,0.01,-0.079
CDC40 (UniProt O60508),0.016,0.147,0.045,-0.002,0.069,0.095,0.069,-0.049,0.034,-0.021
BOLA2 (UniProt Q9H3K6),0.02,0.015,-0.065,0.023,-0.052,0.036,-0.057,-0.006,0.009,-0.03
CBX1 (UniProt P83916),0.078,0.011,0.011,-0.001,0.025,0.01,-0.055,0.012,-0.025,0.059
CDC16 (UniProt Q13042),0.012,-0.1,0.002,-0.024,-0.097,0.032,-0.133,-0.008,-0.037,0.017
ATP6V1B1 (UniProt P15313),-0.118,0.095,0.018,-0.005,0.031,-0.032,0.017,0.023,0.009,-0.033
CDK5RAP1 (UniProt Q96SZ6),0.019,-0.023,-0.06,0.018,-0.024,-0.057,0.029,-0.003,–,-0.007
CDKN1B (UniProt P46527),0.057,0.048,0.035,0.067,-0.045,0.03,-0.043,–,0.023,–
CANX isoform 2 (UniProt P27824),-0.024,0.05,-0.006,0.002,-0.003,0.027,-0.015,-0.008,0.023,0.008
CDK8 (UniProt P49336),0.384 (active),-0.059,-0.065,-0.101,0.083,–,–,-0.052,-0.047,0.07
C8orf37 (UniProt Q96NL8),-0.146,0.022,-0.035,0.281,-0.099,0.018,-0.011,–,0.162,–
CASP3 (UniProt P42574),0.045,0.056,0.066,0.008,0.064,0.011,-0.061,-0.037,0.001,-0.001
AVEN (UniProt Q9NQS1),-0.047,-0.154,0.049,-0.097,0.082,0.017,0.016,0.061,–,-0.09
CCDC32 isoform 2 (UniProt Q9BV29),-0.102,-0.033,-0.061,0.095,0.04,0.055,-0.065,-0.098,-0.045,-0.026
CDK13 (UniProt Q14004),0.287 (active),-0.1,-0.044,0.139,-0.184,-0.005,-0.033,0.043,0.078,0.007
CBR1 (UniProt P16152),-0.013,0.015,-0.006,0.008,-0.041,0,0.02,-0.024,0.023,-0.068

# Source: the supplement of paper PMC10849652
